# Results taken from PubChem BioAssay AID602397 (The Scripps Research Institute Molecular Screening Center, 2012).
# Some of the results follow. A number with no mark means an inactive call. No rule for the calls is given here.
# Assay: GFP fluorescence inhibitors and quenchers, late-stage follow-up, artefact control for Rin1-Abl interaction inhibitor project, biochemical, dose response (AID 602397)
# Details: GFP fluorescence quenching counterscreen
compound,measurement,value
CN(Cc1c(F)cccc1Cl)C(=O)CNC(=O)c1ccc2c(c1)OCO2,IC50,> 67.5 µM
